Results published in PubChem BioAssay AID1745850 (National Center for Advancing Translational Sciences (NCATS), 2022).
Screen size: about 2,100 compounds; about 260 (12%) were called active. Not shown: some 58% with an inconclusive outcome. This is one part of the list. A number with no mark means an inactive call. Calls come from the whole dose curve; as a rule, active = well fitted cell-killing curve with a large enough effect; inconclusive = small, poorly fitted or top-dose-only effect, or effect the other way; inactive = flat fitted curve, though single readings scatter.
Potency is the fitted concentration of half-maximal effect.

Assay: Viability Counterscreen for Confirmatory qHTS for Inhibitors of ATXN expression; note: nearly all actives have a fitted effect of over 50% in size
Conditions: HEK-293 ATXN2-luc cells viability, CellTiter-Fluor, 24 h; activity change, negative = cytotoxicity: at the top concentration
Outline: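 Cells with an ATXN2-luciferase reporter were dosed in a dilution series for 24 h at 37 degrees C. Viability was read first with Gly-Phe-AFC at 25 uM final (fluorescence, ex 405/em 540), then SteadyGlo luminescence. Medium-only wells defined 100% inhibition.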
With `Oc1ccc(C2CNCc3sccc32)cc1O` (stereo not given) the “activity change, negative = cytotoxicity” value was -19.8% [at 57.5 µM].
With `COc1ccc(OC)c(NC(=O)CSc2nnnn2-c2ccc3c(c2)OCO3)c1` the “activity change, negative = cytotoxicity” value was -28.3% [at 57.5 µM].
For `CCCCC(=O)N(CCOC)c1nnc(-c2ccccc2C)s1`, the “activity change, negative = cytotoxicity” value was -13.5% [at 57.5 µM].
In the case of `Cc1ccc(CN2CCC(c3nc4ccc(Cl)cc4[nH]3)CC2)cc1`, the “activity change, negative = cytotoxicity” value is reported as -21.1% [at 57.5 µM].
In the case of `Cc1ccc(/C=C2/SC(=S)N(CCCC(=O)Nc3ccc(O)cc3)C2=O)cc1`, the Potency is reported as 28.2 µM (active).
In the case of `Cc1cc2c(N=O)c(NO)ccc2[nH]1`, the Potency is reported as 12.6 µM (active).
With `O=C(CNC(=O)c1ccccc1O)N/N=C/c1cc(Br)ccc1OC(=O)/C=C/c1ccco1` the “activity change, negative = cytotoxicity” value was -4.41%.
For `COc1cccc(NC(=O)CSc2nc3ncc(Br)cc3[nH]2)c1`, the “activity change, negative = cytotoxicity” value was -9.63%.
For `OCC1(CCOc2ccccc2)CCN(CC2=Cc3cc(Cl)ccc3OC2)CC1`, the “activity change, negative = cytotoxicity” value was -23.6% [at 57.5 µM].
For `CC1(C)Cc2c(ccc3ccccc23)C2=C(C(=O)N3CCCC3)C(=O)C(=O)N21`, the “activity change, negative = cytotoxicity” value was -14.3% [at 57.5 µM].
In the case of `CCc1ccc(C(=O)NNC(=O)C2CCN(c3ncnc4sc(C)c(C)c34)CC2)cc1`, the “activity change, negative = cytotoxicity” value is reported as -21.9%.
With `OC(c1ccccc1)(c1nc(-c2cc3ccccc3o2)cs1)C(F)(F)F` (stereo not given) the “activity change, negative = cytotoxicity” value was -13% [at 57.5 µM].
With `O=C1c2cccc3c([N+](=O)[O-])ccc(c23)C(=O)N1c1ccc(Cl)cn1` the “activity change, negative = cytotoxicity” value was -7.3% [at 57.5 µM].
With `Cc1cccc(OCCCC(=O)Nc2nc3ccccc3[nH]2)c1` the “activity change, negative = cytotoxicity” value was -19.4%.
With `CCCC(=O)Nc1ccc2nc(SCC(=O)N3CCCC3)sc2c1` the “activity change, negative = cytotoxicity” value was -17% [at 57.5 µM].
For `C[C@@H]1CC=C[C@@H]2[C@H]1C(=O)N(Cc1ccccc1)[C@H]2c1ccccc1Br`, the “activity change, negative = cytotoxicity” value was -29.3% [at 57.5 µM].
In the case of `COc1ccccc1OCCN1CSC(=S)N(C)C1`, the Potency is reported as 20 µM (active).
With `COc1cccc(C(NC(C)=O)c2ccc3cccnc3c2O)c1` (stereo not given) the Potency was 8.91 µM (active).
With `COc1ccc(CC(N)c2csc(NC(=O)c3ccccc3OC)n2)cc1` (stereo not given) the “activity change, negative = cytotoxicity” value was -15.7% [at 57.5 µM].
With `O=C(CN1CCCc2ccccc21)N/N=C/c1ccccc1O` the “activity change, negative = cytotoxicity” value was -21.2%.
For `CC(=O)Nc1ccc(CNc2nc3cc(-c4ccccc4C)sc3c(=O)n2C)cc1`, the “activity change, negative = cytotoxicity” value was -25% [at 57.5 µM].
For `Cc1cc(NC(c2cccnc2)c2ccc3cccnc3c2O)no1` (stereo not given), the Potency was 8.91 µM (active).
For `Oc1c(C(c2ccccn2)N2CCC(Cc3ccccc3)CC2)cc(Cl)c2cccnc12` (stereo not given), the Potency was 25.1 µM (active).
In the case of `COc1cc(Nc2ncc3c(n2)CCN(C(=O)Nc2ccc(C(C)C)cc2)C3)cc(OC)c1OC`, the “activity change, negative = cytotoxicity” value is reported as -27.8%.
In the case of `O=C(Nc1ccc(Cl)cc1)Nc1nc(-c2sccc2Br)cs1`, the Potency is reported as 10 µM (active).
In the case of `O=S(=O)(c1ccc2nc(COc3ccc(Cl)cc3Cl)[nH]c2c1)N1CCOCC1`, the “activity change, negative = cytotoxicity” value is reported as 3.51%.
In the case of `CCOC(=O)c1c2ccc(OCC(=O)N/N=C/c3ccc(C)cc3)cc2n2ccccc12`, the “activity change, negative = cytotoxicity” value is reported as -23% [at 57.5 µM].
For `COc1ccc(C2CC(c3ccccc3Cl)=NN2c2ccc(S(N)(=O)=O)cc2)cc1` (stereo not given), the “activity change, negative = cytotoxicity” value was 1.38% [at 57.5 µM].
For `N#C/C(=N\Nc1cccc([N+](=O)[O-])c1)C(=O)c1ccc(Br)cc1`, the Potency was 2.51 µM (active).
In the case of `Nc1ccc(OC(=O)Nc2ccc(O)cc2)cc1`, the “activity change, negative = cytotoxicity” value is reported as -23.8% [at 57.5 µM].
For `CCOC(=O)COc1ccc(Br)cc1/C=C/c1[nH]c(=O)[nH]c(=O)c1[N+](=O)[O-]`, the “activity change, negative = cytotoxicity” value was -26.2%.
In the case of `CC(=O)Nc1ccc(CNc2nc(NC(C)C)nc3cc(-c4ccccc4)sc23)cc1`, the Potency is reported as 25.1 µM (active).
For `Cc1cc(C)cc(NC(=O)CCC(=O)Nc2cc(C)on2)c1`, the “activity change, negative = cytotoxicity” value was -6.58%.
In the case of `Cc1ccc2nc(SCc3ccc([N+](=O)[O-])cc3)[nH]c2c1`, the “activity change, negative = cytotoxicity” value is reported as -12.6%.
In the case of `CCc1ccc(CNC(=O)C2CCN(c3nnc(C)c4c(C)n(-c5ccc(C)cc5)nc34)CC2)cc1`, the Potency is reported as 20 µM (active).
For `Cc1sc2cc3c(c(C(=O)c4ccccc4)[n+]2c1C)-c1cccc2cccc-3c12`, the Potency was 12.6 µM (active).
With `c1cc2c(cc1-c1cnc3n1CCC3)OCCO2` the “activity change, negative = cytotoxicity” value was -28.7% [at 57.5 µM].
With `C=CCn1cnc2c(c1=O)c1nc3ccccc3nc1n2/N=C/c1cc(OC)c(OC)c(OC)c1` the Potency was 20 µM (active).
With `COc1cccc(OC)c1C(=O)OCC(=O)NC(=O)NCc1ccccc1` the “activity change, negative = cytotoxicity” value was -8.35%.
With `Cc1ccc(-c2csc(N3CCN(c4cc5c(cc4Cl)nc(-c4ccncc4)n5CCOCCO)CC3)n2)cc1` the “activity change, negative = cytotoxicity” value was -22.6% [at 57.5 µM].
For `CCOc1cc(C=C(C(=O)OC)C(=O)OC)ccc1OCc1ccc([N+](=O)[O-])cc1`, the Potency was 28.2 µM (active).
With `O=C(Nc1nc(-c2ccc(F)c(F)c2)cs1)Nc1ccc(F)cc1F` the Potency was 2.82 µM (active).
With `CCC(C)(C)c1ccc(OCCCC[n+]2ccccc2)c(C(C)(C)CC)c1` the “activity change, negative = cytotoxicity” value was -22%.
For `Cc1cc(C)nc(NNS(=O)(=O)c2ccc(F)c(Cl)c2)n1`, the “activity change, negative = cytotoxicity” value was -5.02%.
For `Cn1nc(C(=O)N2CCN(c3ccc(Cl)cc3)CC2)c2c1-c1ccccc1S(=O)(=O)C2`, the “activity change, negative = cytotoxicity” value was -12.1%.
With `CC(Sc1nnc2c(n1)[nH]c1ccccc12)C(=O)N(C)C1CCCCC1` (stereo not given) the Potency was 20 µM (active).
For `O=C(c1cc(COc2cccc(C(F)(F)F)c2)on1)N1CCC(c2ccncc2)CC1`, the “activity change, negative = cytotoxicity” value was -15.7%.
With `Nc1cccc2c1C(=O)N(C(=O)/C=C/c1cccc(Br)c1)C2=O` the “activity change, negative = cytotoxicity” value was 2.1% [at 57.5 µM].
In the case of `S=C(Nc1ccccc1)Nc1ccc(OCc2ccc(Cl)cc2Cl)cc1`, the “activity change, negative = cytotoxicity” value is reported as -16.1% [at 57.5 µM].
For `O=C(Nc1cccc(Cl)c1)c1ccc2c(c1)SC1=NS(=O)(=O)CCN12`, the “activity change, negative = cytotoxicity” value was -19.6%.
For `CCOc1ccccc1C(=O)Nc1ccc2nc(N3CCN(c4ncccn4)CC3)cc(C)c2c1`, the Potency was 11.2 µM (active).
With `N=c1ccn(CC(=O)c2ccc(-c3ccccc3)cc2)cc1` the “activity change, negative = cytotoxicity” value was -19.1%.
With `CCC(=O)c1ccc(OCC(O)CN(CCc2ccccc2)Cc2ccccc2)cc1` (stereo not given) the “activity change, negative = cytotoxicity” value was -22.7%.
With `CC1(C)Cc2c(c(N3CCOCC3)nc3sc4c(NN)ncnc4c23)CS1` the Potency was 25.1 µM (active).
In the case of `COc1ccc2c(Cl)c(C(=O)NN)sc2c1`, the “activity change, negative = cytotoxicity” value is reported as 8.74%.
For `NNC(=O)c1sc2cc(C(F)(F)F)cnc2c1-c1cccs1`, the “activity change, negative = cytotoxicity” value was -22.9% [at 57.5 µM].
For `Cc1nc(SC2CC(=O)N(c3ccccc3)C2=O)n[nH]1` (stereo not given), the “activity change, negative = cytotoxicity” value was -11.3% [at 57.5 µM].
For `O=C(CCC(=O)Nc1ccc(Br)cc1)N/N=C/c1ccccc1O`, the “activity change, negative = cytotoxicity” value was -18.6%.
For `CN(C)CCC(c1ccc(Br)cc1)c1ccccn1` (stereo not given), the “activity change, negative = cytotoxicity” value was -18.7% [at 57.5 µM].
In the case of `O=C(CCN1CCN(c2ccccc2)CC1)N/N=C/c1ccccc1O`, the “activity change, negative = cytotoxicity” value is reported as -13.3%.
